# Measured values published in PubChem BioAssay AID2315 (National Center for Advancing Translational Sciences (NCATS), 2010).
# About 27,000 (9.3%) of roughly 290,000 compounds were called active. Rule as the data show it: active = inhibition mostly above about 28% (no sharp cut-off); inactive = mostly below about 43%. The full list was thinned out, with actives kept by preference.
# Assay: A qHTS for Small Molecule Inhibitors of Shiga Toxin; also: 0% is about no effect
# Conditions: Vero cells, Shiga toxin protein synthesis inhibition reporter; at 38.7 µM, hits give high values
row,Compound,inhibition
1,C=CCN(C(=O)Nc1ccc2oc(C)nc2c1)c1ccccc1,117% (active)
2,O=c1c2c(-c3ccccc3)ccnc2[nH]n1-c1ccccc1,38.7% (inactive)
3,Cc1nc(-c2ccccc2)sc1-c1nc(-c2ccccc2)ncc1S(=O)(=O)c1ccccc1,-10.1% (inactive)
4,C[C@H]1CCC(=O)N([C@H](CSc2ccccc2)Cc2ccccc2)CC1,6.56% (inactive)
5,O=C(CC(c1ccccc1)c1ccccc1)NCC(O)c1ccc([N+](=O)[O-])cc1 (stereo not drawn),-4.27% (inactive)
6,COc1cccc(NC(=O)CN2CCN(CC(=O)Nc3ccccc3Cl)CC2)c1,-8.02% (inactive)
7,S=c1[nH]nc(CSCc2ccc(Cl)cc2Cl)n1-c1ccccc1,-6.51% (inactive)
8,NS(=O)(=O)c1ccc2nc(NC(=O)C3=COCCO3)sc2c1,31.7% (active)
9,COc1ccccc1OCCOc1ccc(/C=C2\C(=N)N3N=C(C)SC3=NC2=O)cc1,2.39% (inactive)
10,CSCc1nnc(NC(=O)c2ccc(S(=O)(=O)N3CCCCC3C)cc2)o1 (stereo not drawn),-11% (inactive)
11,Cc1csc(NC(=O)CN2CCCCCC2)n1,-8.35% (inactive)
12,COc1ccc(C2CC(c3ccccc3)=NN2C(=O)c2ccc(Cl)c([N+](=O)[O-])c2)cc1 (stereo not drawn),-3.59% (inactive)
13,COc1ccc(S(=O)(=O)N(CC(=O)N/N=C/c2ccc(C(=O)O)cc2)Cc2ccccc2)cc1OC,1.95% (inactive)
14,CN(C)/C=C(\C=[N+](C)C)c1[nH]ncc1[N+](=O)[O-],-4.31% (inactive)
15,COc1c(O)c2c(=O)cc(OC)c3c4c(OC)cc(=O)c5c(O)c(OC)c6c(c(c1C[C@@](C)(O)[C@H]6C(C)=O)c23)c54,10.8% (inactive)
16,CS(=O)(=O)c1ccc(Cl)c(NC(=O)Nc2ccccc2)c1,38.5% (inactive)
17,Cc1ccc(NC(=O)CN(C)C(=O)c2ccc(Br)o2)cc1,24.8% (inactive)
18,CC(=O)c1cc(-c2ccccc2)n(CC(=O)NC2CCCCC2)c1C,26.5% (inactive)
19,COC(=O)Cc1cnc(NC(=O)CSc2nc(C(C)C)cc(=O)[nH]2)s1,-7.11% (inactive)
20,Cc1ccc(S(=O)(=O)Nc2nc3ccccc3s2)cc1[N+](=O)[O-],-15.3% (inactive)

row,Compound,inhibition
1,CCc1ccc(CNC(=O)C2CC(=O)N(CCc3ccc(C)cc3)C2)cc1 (stereo not drawn),-9.66% (inactive)
2,COc1ccc(N(C)S(=O)(=O)c2ccc3c(c2)CC(C)N3C(=O)C2CC2)c(OC)c1 (stereo not drawn),14.9% (inactive)
3,O=C(CC1C(=O)NCCN1Cc1ccc(-c2ccccc2)cc1)NCC1CCOCC1 (stereo not drawn),-14.6% (inactive)
4,CCn1c(=S)sc2c(=O)n(CC(=O)Nc3ccc(OC)cc3)c(C)nc21,-8.22% (inactive)
5,COc1ccccc1CNC(=O)c1ccc(N(C)S(=O)(=O)c2ccc(C)cc2)cc1,4.41% (inactive)
6,CN(C(=O)CSc1nncc2ccccc12)C1CCCCC1,69.8% (active)
7,O=C(NC(=O)c1ccccc1)NC(=O)c1ccccc1,-0.343% (inactive)
8,O=C(NNC(=O)c1ccc(Cl)cc1Cl)c1cccs1,74.9% (active)
9,O=C(OCc1ccc([N+](=O)[O-])cc1)C1CC(=O)N(Cc2ccccc2Cl)C1 (stereo not drawn),-0.893% (inactive)
10,COc1ccccc1OCc1nnc(SCC(N)=O)n1-c1ccccc1,7.34% (inactive)
11,Cc1ccc(C(C[N+](=O)[O-])c2c(C)cc3ccccn23)cc1 (stereo not drawn),6.95% (inactive)
12,NC(=O)Cn1c(=O)oc2ccccc21,18.3% (inactive)
13,Cc1ccc(-c2cc(C(=O)N/N=C/C=C/c3ccco3)c3ccccc3n2)cc1C,92.8% (inactive)
14,CCCC(C)c1nnc(NC(=O)C2CC(=O)N(c3ccc(OCC)cc3)C2)s1 (stereo not drawn),-3.18% (inactive)
15,CCCOC(=O)c1cc2ccccc2oc1=O,18.4% (inactive)
16,O=C(CCS(=O)(=O)Cc1ccccc1)Nc1ccc2c(c1)OCCO2,-14.4% (inactive)
17,O=C(Nc1ccnc(-c2ccncc2)n1)c1cccs1,-8.52% (inactive)
18,Cc1cc(NC(=O)c2ccccc2C)no1,55.6% (active)
19,Cn1c(NN)nc2sc3c(c2c1=O)CCC3,12.5% (inactive)
20,CCn1ccnc1CNC(=O)CC1C(=O)NCCN1CCCc1ccccc1 (stereo not drawn),12.9% (inactive)

row,Compound,inhibition
1,OC(CNC1CCCC1)COc1ccc(F)cc1 (stereo not drawn),-14% (inactive)
2,Cc1ccc(OCc2cc(C(=O)N(C)CCc3ccccc3)no2)cc1C,106% (active)
3,C(=N\n1cnnc1)/c1cccnc1,2.15% (inactive)
4,COc1ccc(-n2cc(-c3ccccc3)c3c(=S)nc[nH]c32)cc1,-14.3% (inactive)
5,COC(=O)c1c(-c2ccc(C)cc2)csc1N,-0.659% (inactive)
6,NS(=O)(=O)c1cc(C(=O)NCCOc2ccccc2)c(Cl)cc1Cl,-6.15% (inactive)
7,O=C(c1cccs1)N1CCC(c2nc3ccccc3s2)CC1,18.9% (inactive)
8,CCN(C(=O)C1CCCN(c2nc(-c3ccc(OC)cc3)no2)C1)c1ccc(OC)cc1 (stereo not drawn),9.76% (inactive)
9,NC(=O)C(Cc1ccccc1)NC(=O)C12CC3CC(CC(C3)C1)C2 (stereo not drawn),-10.9% (inactive)
10,NC(=O)c1c(Nc2nc3c(F)cccc3s2)sc2c1CCCC2,13.4% (inactive)
11,O=C(Nc1ccccc1Cl)c1ccc2nsnc2c1,102% (active)
12,COc1ccc(NC2CCCN(C(=O)c3ccncc3)C2)cc1 (stereo not drawn),-17.1% (inactive)
13,Cc1cc(NC(=O)CSc2nnnn2-c2ccc(F)cc2)no1,24.2% (inactive)
14,CN1CCN(C(=O)CCc2nc(-c3ccc(Cl)cc3)no2)CC1,42.8% (inactive)
15,CN1/C(=C\C(=O)c2cccnc2Cl)C(C)(C)c2ccccc21,-10.8% (active)
16,Cc1cc(C(=O)COC(=O)CNC(=O)c2ccc(F)cc2)c(C)n1Cc1ccco1,109% (active)
17,O=c1cc(Cl)c2ccccc2n1-c1ccccc1,-8.33% (inactive)
18,Cc1cc(NC(=O)Nc2ccc(Cl)cc2)n(-c2ccccc2)n1,15.7% (inactive)
